Among the data in ChEMBL document CHEMBL4513146, “CO-ADD screening of Karazin Kharkiv National University (Ukraine) compounds” are Inhibition values, retold here.

Measured potencies and affinities stand elsewhere.

One assay relates to Staphylococcus aureus. To be noted: Concentration 32 ug.mL-1;; ASSAY_TEST Inhibition of Bacterial Growth; detection method Absorption (OD600); MEDIA CAMHB; plate type 384well; NBS; CORNING #3640; time 18 hr.
The next assay concerns Escherichia coli. The settings on record: Concentration 32 ug.mL-1;; ASSAY_TEST Inhibition of Bacterial Growth; detection method Absorption (OD600); MEDIA CAMHB; plate type 384well; NBS; CORNING #3640; time 18 hr.

Regarding `COc1ccc2[nH]cc(C(=O)CSc3nnc4c(=O)n(-c5ccc(F)cc5)ccn34)c2c1`, the Inhibition is recorded as 14.61% with Staphylococcus aureus and -2.83% with Escherichia coli.

Turning to `Cc1ccc(C)c(NC(=O)Cn2nc3c(Sc4ccccc4)nccn3c2=O)c1`, the results for the Inhibition with Staphylococcus aureus and with Escherichia coli were 6.23% and -5.56%, respectively.

Regarding `CCc1nnc2c(S(=O)(=O)N(Cc3cccc(C)c3)c3ccc(C(C)C)cc3)cccn12`, the Inhibition with Staphylococcus aureus is 20.56%; in the assay with Escherichia coli, -0.18%.

`CCc1nnc2c(SCC(=O)Nc3ccc(C)cc3Br)nc3ccccc3n12`: the Inhibition is 2.22% with Staphylococcus aureus and -2.07% in the assay with Escherichia coli.

For `CCOc1ccc(C(=O)CSc2nnc3c(=O)n(-c4ccc(OCC)cc4)ccn23)cc1`, the Inhibition in the assay with Staphylococcus aureus is reported as 18.9%; in the assay on Escherichia coli, 1.24%.

Take `O=C(Cn1nc2c(N3CCOCC3)nccn2c1=O)Nc1cc(C(F)(F)F)ccc1Cl`: the Inhibition was found to be 6.98% in the assay on Staphylococcus aureus and 4.52% in the assay with Escherichia coli.

Consider `COc1ccc(N(Cc2ccc(C)cc2)S(=O)(=O)c2ccc3nnc(C)n3c2)cc1`, for which the Inhibition is reported as -1.53% with Staphylococcus aureus and -8.35% with Escherichia coli.

For `O=c1c2nnc(SCc3ccc(Cl)cc3)n2ccn1-c1ccc(F)c(F)c1`, the Inhibition in the assay on Staphylococcus aureus turned out to be 4.12%; in the assay on Escherichia coli it was 3.28%.

Consider `O=c1c2sccc2n2c(=O)n(Cc3ccc(Br)cc3)nc2n1CCc1ccccc1`, for which the Inhibition in the assay on Staphylococcus aureus is -9.4%; in the assay on Escherichia coli, -11.48%.

For `CC(C)(C)S(=O)(=O)c1ccc2nn(CC(=O)Nc3ccc(Br)cc3)c(=O)n2n1`, the Inhibition in the assay on Staphylococcus aureus is 3.67%; in the assay with Escherichia coli, -5.05%.

For `COc1ccc(C(=O)CSc2nnc3c(=O)n(-c4ccc(Br)cc4)ccn23)cc1`, the Inhibition turned out to be 17.48% in the assay with Staphylococcus aureus and 2.13% in the assay with Escherichia coli.

Turning to `CCC(C)NC(=O)c1ccc2c(=O)n(C3CC3)c3nn(CC(=O)NC(C)C)c(=O)n3c2c1` (centres undefined), the values for the Inhibition in the assay on Staphylococcus aureus and in the assay with Escherichia coli were 10.01% and -2.07%, respectively.

Turning to `Cc1cccc(N(Cc2ccccc2F)S(=O)(=O)c2ccc3nncn3c2)c1`, the Inhibition was -3.86% with Staphylococcus aureus and -5.15% in the assay on Escherichia coli.

`Cc1ccc(C)c(NC(=O)Cn2nc3n(C)c(=O)c4c(c(-c5ccccc5)cn4C)n3c2=O)c1`: the values for the Inhibition in the assay with Staphylococcus aureus and in the assay on Escherichia coli were -4.46% and -19.92%, respectively.

Turning to `COc1ccc(-c2cc3c4nn(CC(=O)Nc5cc(OC)cc(OC)c5)c(=O)n4ccn3n2)cc1`, the Inhibition with Staphylococcus aureus is given as -11.7%; in the assay with Escherichia coli, -10.82%.

As to `Cc1nnc2ccc(S(=O)(=O)N(Cc3ccccc3F)c3ccc(F)cc3)cn12`, the Inhibition with Staphylococcus aureus is on record as -2.33%; in the assay on Escherichia coli, -7.33%.

`CCc1ccc(Cn2c(=O)c3sccc3n3c(=O)n(Cc4c(F)cccc4Cl)nc23)cc1`: the Inhibition was 3.47% in the assay on Staphylococcus aureus and -8.75% in the assay with Escherichia coli.

On to `Cc1nnc2c(SCC(=O)Nc3ccc(C#N)cc3)nc3ccccc3n12`, for which the Inhibition is -1.63% with Staphylococcus aureus and -2.61% in the assay with Escherichia coli.

As for `COc1ccc(OC)c(NC(=O)Cn2nc3c4cc(-c5ccc(C)c(C)c5)nn4ccn3c2=O)c1`, the Inhibition is on record as 0.06% with Staphylococcus aureus and -4.32% in the assay with Escherichia coli.

As to `Cc1ccc(CNC(=O)Cn2nc3c(Sc4ccc(C)cc4C)nccn3c2=O)cc1`, the Inhibition in the assay with Staphylococcus aureus is listed as -3.31%; in the assay on Escherichia coli it was -11.72%.

`CCCCN(C)c1ccc2nnc(CCc3nc(-c4ccc(OCc5ccccc5)cc4)no3)n2n1`: the Inhibition is recorded as -12.25% with Staphylococcus aureus and -8.06% in the assay on Escherichia coli.

On to `Cc1ccc(Cl)cc1NC(=O)Cn1nc2c3c4c(sc3ncn2c1=O)CCCCC4`, for which the Inhibition in the assay with Staphylococcus aureus is listed as 5.6%; with Escherichia coli, -1.7%.

As to `Cc1nnc2ccc(S(=O)(=O)N(Cc3ccccc3F)c3cc(F)cc(F)c3)cn12`, the Inhibition with Staphylococcus aureus is recorded as -3.63%; with Escherichia coli, -18.18%.

Consider `COc1ccccc1CNC(=O)Cn1nc2c(N3CCC(C)CC3)nccn2c1=O`, for which the Inhibition with Staphylococcus aureus is 13.11%; in the assay on Escherichia coli it was -0.77%.

As to `Cc1ccc(F)cc1NC(=O)CSc1nnc2ccc(C(=O)Nc3cccc(F)c3)cn12`, the Inhibition with Staphylococcus aureus is recorded as 13.04%; in the assay with Escherichia coli, 0.82%.

For the molecule `CCCc1nnc2c(=O)n(CC(=O)Nc3ccc(Cl)c(Cl)c3)c3ccccc3n12`, the Inhibition with Staphylococcus aureus was -1.25%; with Escherichia coli, 0.68%.

Turning to `CCOc1ccc(-n2ccn3c(SCC(=O)Nc4cc(Cl)ccc4OC)nnc3c2=O)cc1`, the results for the Inhibition in the assay with Staphylococcus aureus and with Escherichia coli were 6.02% and 1.04%, respectively.

For the molecule `Cc1ccc(NC(=O)Cn2nc3ccc(SCc4ccc(Cl)cc4)nn3c2=O)cc1`, the values for the Inhibition with Staphylococcus aureus and in the assay on Escherichia coli were -0.24% and -6.34%, respectively.

As to `Cc1cccc(N(C)C(=O)Cn2nc3cc(C)nc(Nc4ccc(F)c(C)c4)n3c2=O)c1`, the figures for the Inhibition in the assay on Staphylococcus aureus and in the assay on Escherichia coli were 1.96% and -7.99%, respectively.

`Cc1ccccc1CSc1nnc2c(=O)n(-c3ccc(F)c(F)c3)ccn12`: the results for the Inhibition with Staphylococcus aureus and in the assay on Escherichia coli were 12.28% and -1.52%, respectively.

Take `COc1cccc(-n2ccn3c(SCC(=O)NCc4ccc(C)cc4)nnc3c2=O)c1`: the Inhibition is reported as -1.77% with Staphylococcus aureus and 2.15% with Escherichia coli.

Take `CCc1nnc2c(SCC(=O)Nc3ccc(Cl)cc3)nc3ccccc3n12`: the Inhibition came to 15.07% with Staphylococcus aureus and 2.66% in the assay on Escherichia coli.
